An excerpt weighted towards active compounds, which were near 5.4% of everything screened.
FMDV inh = High Throughput Screening for Foot and Mouth Disease Virus Antivirals; FMDV antiviral cell-based qHTS; AID 1159524, 2015; Potency, µM (highest dose often 57.9 µM), inactives show at the top dose activity change, negative = inhibition, actives largely listed as inhibitors; 410,000 tested, 1.2% active; calls by dose curve; tested in HEK293T cells; note: read-out not given here; nearly all actives have a fitted effect of over 45% in size
VACV Venus inh = qHTS for Stage-Specific Inhibitors of Vaccinia Orthopoxvirus: Venus Reporter Primary qHTS; AID 720580, 2013; 330,000 tested, 0.46% active; Potency, µM (doses to about 36.5 µM), without a hit: at the top dose activity change, negative = inhibition, actives largely listed as inhibitors; Vaccinia virus Venus reporter expression, fluorescence; calls by dose curve; tested in A549 cells; note: nearly all actives have a fitted effect of over 30% in size
Sm TGR inh = qHTS Assay for the Inhibitors of Schistosoma Mansoni Peroxiredoxins. purified TGR, DTNB reduction, TNB absorbance 405 nm. Potency, µM (highest dose often 114 µM), without a hit: at the top dose activity change, negative = inhibition, most hits filed as inhibitors. 360,000 tested, 3% active; active = well fitted inhibition curve with a large enough effect; inconclusive = small, poorly fitted or top-dose-only effect; inactive = no such curve, though single readings can be large or run the other way; note: nearly all actives have a fitted effect of over 60% in size
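First, TGR (20 nM dispensed) and NADPH were mixed with compound. Second, a 15 min room-temperature incubation followed. Third, further NADPH and then DTNB were added to start the reaction. Finally, TNB absorbance was monitored kinetically.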
MARV entry inh = qHTS for inhibitors of binding or entry into cells for Marburg Virus. Marburg virus pseudotyped entry inhibition, cell reporter. Potency, µM (titrated, usually from 37.8 µM), inactives show at the top dose activity change, negative = inhibition, actives largely listed as inhibitors. 300,000 tested, 1.8% active. AID 540276, 2011; calls by dose curve; tested in HEK293 cells
Vaccinia mCherry = qHTS for Stage-Specific Inhibitors of Vaccinia Orthopoxvirus: mCherry Reporter Primary qHTS; Vaccinia virus mCherry reporter infection, fluorescence; 310,000 tested, 0.63% active; AID 720579, 2013; Potency, µM (series often up to 36.5 µM), for the others: at the highest dose activity change, negative = inhibition, actives largely listed as inhibitors; calls by dose curve; tested in A549 cells; note: nearly all actives have a fitted effect of over 35% in size
LASV entry inh = qHTS for Inhibitors of binding or entry into cells for Lassa Virus; 300,000 tested, 1.2% active; Potency, µM (doses to about 37.9 µM), for inactives: top-dose activity change, negative = inhibition, most hits filed as inhibitors; Lassa virus pseudotype entry inhibition, cell reporter; calls by dose curve; tested in HEK293 cells; note: nearly all actives have a fitted effect of over 50% in size
The depositor's hits bear a star; i = inactive; ? = inconclusive; . = not tested or not shown; [ ] = dose if it differs, or a comment. % is set by controls: 0 for no effect and ±100 for the full control effect; potency is the fitted concentration of half-maximal effect.

SMILES	FMDV inh	VACV Venus inh	Sm TGR inh	MARV entry inh	Vaccinia mCherry	LASV entry inh
Cc1ccc(S(=O)(=O)CNC(=O)c2ccccc2)cc1	-20%	-12%	20µM*	-10%[46.1 µM]	i	-2%
O=C(COc1cccc2cccnc12)N/N=C/c1ccccc1O	5%	-27%	-20%	?	2.5µM*	?
Cc1c([N+](=O)[O-])cc(N2C(=O)C=CC2=O)cc1[N+](=O)[O-]	0%	-1%	.	-20%	-10%	-1%
CC(C)C[C@@H](CSc1ccc(Br)cc1)N1CCN(CC(C)C)CCC1=O	5%	-9%	?	.	i	.
Cc1ccc(N2C(=O)[C@@H]3[C@H](C2=O)C2CCCN2[C@@H]3C(=O)c2ccccc2)cc1 (stereo partly specified)	0%	-1%	32µM*	-51%	-10%	1%
CCOc1cc(-c2ccc(OC(=O)c3ccc(C)cc3)c(OC)c2)cc(=O)c2c(C)oc(C)c12	25µM*	7%	-27%	21%[46.1 µM]	-5%	6%[46.1 µM]
Cc1ccc(NC(=O)CCC(=O)N2CCSc3ccccc32)cc1	-12%	-10%	1%	.	i	24%[46.1 µM]
COc1ccc(CN(C(=O)CSc2nnc(-c3ccc(F)cc3)o2)c2ccc(F)cc2)cc1	-8%	-27%	-27%	6%	?	?
O=C(CCC1N=C2c3ccccc3N=C(SCc3ccc(F)cc3)N2C1=O)NCc1ccc(F)cc1 (stereo unspecified)	-33%	-27%	10%	.	?	-3%[46.1 µM]
Cc1ccc(CSCCNC(=O)CN(c2cc(C)ccc2C)S(C)(=O)=O)cc1	?	-13%	-3%	?	-4%	?
O=[N+]([O-])c1ccccc1S(=O)(=O)NCCSCc1ccco1	17%	-8%	25µM*	?	-15%	-6%
CC(C)c1onc(C(=O)NCCc2ccccc2)c1[N+](=O)[O-]	25%	0%	45µM*	?	i	18%[46.1 µM]
COc1ccc(NC(=O)CSc2nc3c(oc4ccccc43)c(=O)n2-c2ccccc2)cc1OC	-3%	0%	25%	-6%[46.1 µM]	-4%	.
Cc1cccc(Cn2c(CNS(=O)(=O)c3ccc(C(C)C)cc3)nc3cccnc32)c1	35%	-24%	3%	.	-28%	-4%[46.1 µM]
Cc1cc(=O)n2c(C(=O)Nc3ccc(C(=O)OC(C)C)cc3)c(C(=O)Nc3ccccc3)sc2n1	-9%	.	-3%	?	.	23µM*
CC(C)(C)c1nnc(N/N=C/c2cc(Br)ccc2O)n(N)c1=O	22µM*	?	0%	?	2.5µM*	?
CCCc1ccc(OCc2ccc(C(=O)N3CCN(c4ccccn4)CC3)o2)c(OC)c1	?	-18%	-16%	23µM*	-19%	33%[14.3 µM]
COc1cc(C2=NOC(C(=O)NCc3ccc(F)cc3)C2)cc(OC)c1OC (stereo unspecified)	-9%	.	0%	?	.	-15%
CCCCC(=O)/C=C/n1c(=S)oc2ccccc21	?	-13%	0%	18µM*	-13%	14%
COc1ccc(Cl)cc1NC(=O)N1CCC2(CC1)Oc1ccccc1C(=O)N2Cc1ccc(F)cc1	-16%	-14%	-2%	-6%[46.1 µM]	-9%	2%[46.1 µM]
CCCC(=O)N1c2nc(-c3ccco3)nn2C2(CCCCC2)[C@@H]2CCCC[C@@H]21	-21%	-20%	35µM*	?	-5%	-6%[46.1 µM]
CC(C)Oc1ccccc1C1CC(=O)Nc2cc3c(cc21)OCCO3 (stereo unspecified)	?	.	-2%	?	.	?
COc1ccc(OCCOC(=O)c2cc(S(=O)(=O)N3CCOCC3)c(Cl)cc2Cl)cc1	40µM*	-14%	-3%	-22%	-1%	7%
NC(C(=O)O)C(c1ccccc1)C(F)F (stereo unspecified)	-5%	.	56µM*	.	.	.
O[C@@H]1CN=C2Sc3ccccc3N2C1	.	.	.	-9%	.	.
SMILES	FMDV inh	VACV Venus inh	Sm TGR inh	MARV entry inh	Vaccinia mCherry	LASV entry inh
O=C(N[C@@H]1c2ccccc2C2(CCN(C(=O)c3cc4ccccc4oc3=O)CC2)[C@H]1O)c1cccnc1	-4%	-8%	.	.	-1%	.
COc1ccc(CN2CCNC(=O)C2CC(=O)NCC2CCOCC2)cc1C (stereo unspecified)	-2%	.	?	.	.	.
C=CCCC1CN(Cc2ccc(OC)cc2)S(=O)(=O)c2c(Oc3cc(C)c(C)c(C)c3)cccc2O1 (stereo unspecified)	.	.	.	.	.	-17%[46.1 µM]
CCOc1ccccc1C(=O)Nc1ccc2nc3c(c(Nc4ccc(OC)c(OC)c4)c2c1)CCCC3	?	?	-6%	?	-30%	10µM*
COC(=O)C1=C(C(=O)OC)[C@@H]2N(C)c3ccc(OC)cc3[C@@]23C[C@@H](C(=O)OC)N(C(=O)N2CCNC2=O)C3=N1	.	.	.	-26%[14.2 µM]	.	.
COc1ccc(C)cc1NS(=O)(=O)c1ccc2[nH]c(=O)c(=O)[nH]c2c1	-13%	5%	0%	?	0%	?
O=c1cc(-c2c(F)c(F)c(F)c(F)c2F)oc2ccccc12	.	-22%	1%	18µM*	-25%	?
CN1CCN(C(=O)C2=C[C@H](c3csc4ccccc34)C[C@H](OCc3ccc(CO)cc3)O2)CC1	-15%	-15%	-27%	.	-2%	.
Cc1nc(SCC(=O)Nc2ccc(F)cc2)c(C#N)c(C)c1CC(=O)c1ccc(Br)cc1	-16%	-22%	2%	?	.	11µM*
O=C1CC(c2nc3ccccc3n2CCCOc2ccccc2)CN1c1ccc(F)cc1 (stereo unspecified)	?	-10%	0%	2%[46.1 µM]	4%	-27%[46.1 µM]
O=C(C1=C[C@@H](c2ccc(Br)cc2)C[C@@H](OCc2ccc(CO)cc2)O1)N1CCN(Cc2ccccc2)CC1	?	?	25µM*	.	?	.
CCCS(=O)(=O)c1nc(S(=O)(=O)c2ccc(C)cc2)c(N2CCC(O)CC2)s1	17%	-2%[7.34 µM]	-6%	.	-1%[7.34 µM]	.
COCc1c(C(=O)NC2CCCCCC2)cnn1-c1nccc(-c2cc(C)sc2C)n1	50%	-6%	.	.	-12%	.
Cc1sc2ncnc(SCC(=O)NC(=O)NCc3ccco3)c2c1C	.	-11%	?	5%	-9%	-12%
O=C(NC1CCCCC1)c1n[nH]c2c1CCCCC2	14µM*	-19%	-3%	.	-2%	.
COc1ccc(CNC(=O)Cn2c(=O)ccc3cc(S(=O)(=O)N4CCCC4)ccc32)cc1	-8%	-6%	4%	.	2%	7%[46.1 µM]
Cc1cc(C(=O)COC(=O)c2ccco2)c(C)n1Cc1ccco1	8.9µM*	.	-20%	?	.	15µM*
Cc1ccc(C2/C(=C(/O)c3ccccc3)C(=O)C(=O)N2CCN2CCOCC2)o1 (stereo unspecified)	16%	.	45µM*	-1%	.	1%

Source: PubChem BioAssay (National Center for Advancing Translational Sciences (NCATS))
